# The list is not random: actives were taken first. Their share in the collection is about 4%.
# Shn3 inh set2: reduces Shn3 3'UTR luciferase signal in osteoblasts. 360,000 compounds, 0.52% hits. AID 588674. inhibition, % at 12.5 µM. Clone20 osteoblast Shn3 3'UTR firefly luciferase, 24 h;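 active = mean inhibition of at least 75% with every replicate also reaching 75%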
# CSC inhib: blocks cancer stem cells; cancer stem cell-like cells viability, luminescence; inhibition, % at 7.5 µM; 300,000 compounds, 1.1% hits; AID 2717; in the data active = inhibition above about 75%; tested in HMLE shEcad cells
# Beta apoptosis: beta cell apoptosis inhibition; INS-1E cytokine-induced death, ATP luminescence, 48 h; percent of positive-control rescue, neutral wells zero; protection from apoptosis, % (test concentration not listed); 300,000 compounds, 0.8% hits;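 active = Every replicate reaches about 75%, or at least half do and their mean reaches it too, limit read from the data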;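 note: higher means more ATP so stronger rescue from cytokine killing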
# PAX8 reporter: inhibitors of PAX8 transcriptional activity in RMG-I cells. RMG-I TPO-luciferase reporter, SteadyGlo, 24 h. 360,000 compounds, 1.2% hits. inhibition, % at 12.6 µM;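 active = mean replicate inhibition at least 60% with every replicate also reaching 60%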;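 note: luciferase light reporting Pax8 driven TPO promoter activity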
# Gli-Sufu block: Gli-Sufu pathway antagonism. inhibition, % at 5 µM. 340,000 compounds, 0.74% hits. Sufu-KO-LIGHT fibroblasts, Gli luciferase reporter luminescence. AID 588413;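 active = inhibition above about 55%, limit read from the data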
# Mdm2 MdmX PPI: disrupts the human Mdm2-MdmX interaction; O15151+Q00987; 330,000 compounds, 3% hits; SaOS-2 split-luciferase Mdm2/MdmX complementation, luminescence; AID 485346; inhibition, % at 8 µM;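 active = inhibition of at least 50% at 8 µM in the primary screen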
# Target sequence (O15151 whole entry, looked up): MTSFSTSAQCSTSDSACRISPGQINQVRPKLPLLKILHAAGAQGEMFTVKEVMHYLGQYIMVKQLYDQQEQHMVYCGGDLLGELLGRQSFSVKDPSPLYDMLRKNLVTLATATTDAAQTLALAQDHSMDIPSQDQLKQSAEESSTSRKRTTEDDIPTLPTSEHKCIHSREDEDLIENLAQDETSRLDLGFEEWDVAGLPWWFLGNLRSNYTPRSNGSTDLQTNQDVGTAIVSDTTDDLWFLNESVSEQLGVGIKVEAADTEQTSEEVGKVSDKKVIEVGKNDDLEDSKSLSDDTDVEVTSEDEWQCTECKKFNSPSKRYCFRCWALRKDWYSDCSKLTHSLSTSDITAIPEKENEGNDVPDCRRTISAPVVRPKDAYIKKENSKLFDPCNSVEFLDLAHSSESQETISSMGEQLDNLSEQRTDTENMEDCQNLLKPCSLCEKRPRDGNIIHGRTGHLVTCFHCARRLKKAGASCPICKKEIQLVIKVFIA
# Target sequence (Q00987 whole entry, looked up): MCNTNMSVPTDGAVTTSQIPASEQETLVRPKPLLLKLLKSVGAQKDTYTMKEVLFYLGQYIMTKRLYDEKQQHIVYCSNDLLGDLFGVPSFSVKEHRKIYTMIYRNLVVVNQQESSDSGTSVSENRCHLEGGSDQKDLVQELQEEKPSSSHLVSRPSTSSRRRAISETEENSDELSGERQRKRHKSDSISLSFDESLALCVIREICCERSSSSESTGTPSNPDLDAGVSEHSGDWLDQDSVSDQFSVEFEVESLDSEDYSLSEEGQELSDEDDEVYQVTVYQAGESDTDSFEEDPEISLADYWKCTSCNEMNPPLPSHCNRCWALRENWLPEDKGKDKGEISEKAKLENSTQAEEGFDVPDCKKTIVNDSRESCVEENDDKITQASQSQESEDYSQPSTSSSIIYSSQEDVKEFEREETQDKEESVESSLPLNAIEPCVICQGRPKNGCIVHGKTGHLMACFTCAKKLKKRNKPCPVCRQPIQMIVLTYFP
# Mdm2-MdmX conf: confirmation of human Mdm2/MdmX interaction inhibitors; shares compounds with Mdm2 MdmX PPI; Mdm2-MdmX binding, luminescent assay; inhibition, % at 8 µM; 10,000 compounds, 55% hits; in the data active = inhibition above about 40%
# Full FLuc ctr: counter-screen for Mdm2/MdmX inhibitors: full-length luciferase. shares compounds with Mdm2 MdmX PPI. SaOS-2 full-length luciferase counterscreen, luminescence. 6,200 compounds, 77% hits. inhibition, % at 8 µM;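 active = mean inhibition at 8 µM reaching about 37%, which flags the compound as non-specific, limit read from the data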;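 note: p53-null SaOS-2 cells with luciferase driven by a doxycycline-inducible promoter; compound on cells about two nights before reading with doxycycline added after day one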
# Numbers stand for hits; 0 = inactive; - = no result given; + = active, no number.
SMILES,Shn3 inh set2,CSC inhib,Beta apoptosis,PAX8 reporter,Gli-Sufu block,Mdm2 MdmX PPI,Mdm2-MdmX conf,Full FLuc ctr
COc1ccc2c(c1)c1nc3n(c(=O)c1n2CC(=O)Nc1cc(C)[nH]n1)CCS3,-,0,0,0,-,67,59,101
CCCOc1ccc(C(=O)NNC(=S)NC(=O)c2cccs2)cc1,0,0,0,0,0,60.1,0,-
Cc1ccc(C)c(C(=O)CCC(=O)N2CCN(c3cccc(C(F)(F)F)c3)CC2)c1,0,0,0,0,0,0,-,-
COc1ccccc1NC(=O)c1ccc(C(=O)Nc2ccccc2OC)nc1,0,0,0,0,0,0,-,-
C=CCc1cccc(/C=N/NC(=O)c2ccc3nc[nH]c3c2)c1O,0,94,84,0,0,67,52,0
CN1C(=O)/C(=C/c2cc(N=Nc3ccccc3)ccc2O)SC1=S,0,+,0,-,0,92,47,53
CS(=O)(=O)c1nc(S(=O)(=O)c2ccc(Cl)cc2)c(NCCN2CCOCC2)s1,0,0,0,0,0,0,-,-
C[C@H]1CN([C@@H](C)CO)C(=O)c2cc(-c3ccc(C#N)cc3)cnc2O[C@H]1CN(C)C(=O)Nc1ccc(C(F)(F)F)cc1,-,-,-,0,-,-,-,-
C[C@@H]1CCCCO[C@H](CN(C)S(=O)(=O)c2cccs2)[C@@H](C)CN([C@@H](C)CO)C(=O)c2cc(NS(=O)(=O)c3cn(C)cn3)ccc2O1,-,-,-,0,-,-,-,-
O=C(Nc1ccc(-c2csc(Nc3ccccc3)n2)cc1)c1ccccc1,0,0,0,0,0,0,-,-
CN(C)CC(C(=O)c1ccccc1)c1ccccc1 (stereo unspecified),95,0,106,-,0,100,85,52
COc1cc(-c2cc(C(=O)Nc3ccc(S(=O)(=O)NCc4ccco4)cc3)c3ccccc3n2)cc(OC)c1OC,0,0,0,0,0,63,77,50
Cc1noc(C)c1S(=O)(=O)Nc1ccc2c(c1)CC(=O)N([C@@H](C)CO)C[C@@H](C)[C@H](CN(C)S(=O)(=O)c1ccccc1)O2,-,-,-,0,-,-,-,-
COc1ccc(S(=O)(=O)N(C)C[C@H]2OCCCC[C@H](C)Oc3ccc(NC(=O)Nc4c(C)noc4C)cc3C(=O)N([C@H](C)CO)C[C@H]2C)cc1,-,-,-,0,-,-,-,-
O=C(CN(c1cccc(C(F)(F)F)c1)S(=O)(=O)c1ccc(Cl)c([N+](=O)[O-])c1)NCc1ccccc1,0,85,0,0,0,82,40,59
O=C(CCCN1C(=O)/C(=C/c2ccccc2Cl)SC1=S)N1CCCC1,0,0,0,0,0,76,0,-
Cc1cc2nc(NCCCO)n(CC(=O)c3cc(C(C)(C)C)c(O)c(C(C)(C)C)c3)c2cc1C,0,75.1,98.4,0,0,97.9,63.5,41.0
C[C@@H]1CN([C@@H](C)CO)S(=O)(=O)c2ccc(-c3cccc(C(=O)N(C)C)c3)cc2O[C@H]1CN(C)C,-,-,-,0,-,-,-,-
CCCC#Cc1ccc(CC[C@H]2O[C@H]3CC[C@@H](CO)O[C@H]3C[C@@H]2n2cc(C(C)(C)O)nn2)cc1,-,-,-,0,-,-,-,-
OC1(c2ccccc2)Cc2cccc[n+]2C1c1ccccc1 (stereo unspecified),0,0,-,0,0,0,-,-
Nc1c(Cl)cc(-c2csc(N3CCCC3c3nc4cc(Cl)c(Cl)cc4n3CCCO)n2)cc1Cl (stereo unspecified),0,0,0,0,0,0,-,-
O=C(c1cc(-c2cccs2)nn1-c1ccccc1)N1CCN(S(=O)(=O)c2ccccc2)CC1,0,0,0,0,0,54.5,0,91.6
O=C(NC1CCCC1)c1cnn2c(C(F)(F)F)cc(-c3ccc4c(c3)OCO4)nc12,0,0,-,-,0,62.2,0,-
C[C@H]1CCCCO[C@@H](CN(C)C)[C@@H](C)CN([C@@H](C)CO)C(=O)c2cc(NS(=O)(=O)c3cccs3)ccc2O1,-,-,-,0,-,-,-,-
Cc1ccc(S(=O)(=O)Nc2ccc3c(c2)C(=O)N([C@H](C)CO)C[C@H](C)[C@H](CN(C)C(=O)Nc2cccc4ccccc24)OCCCC[C@@H](C)O3)cc1,0,-,-,0,-,-,-,-
SMILES,Shn3 inh set2,CSC inhib,Beta apoptosis,PAX8 reporter,Gli-Sufu block,Mdm2 MdmX PPI,Mdm2-MdmX conf,Full FLuc ctr
CCOc1ccccc1OCCN1CCC(Cc2ccccc2)CC1,0,0,0,0,0,0,-,-
COc1ccc(NC(=O)C2(c3ccc(NC(=O)c4ccc(OC)c(OC)c4)cc3)CCCC2)cc1,0,0,0,-,0,54.9,0,-
O=S(=O)(c1ccc(F)cc1)N1CCCCN2[C@H](CO)[C@H](c3ccc(-c4ccccc4)cc3)[C@H]2C1,-,-,-,0,-,-,-,-
COc1ccc(-c2ccc([C@H]3[C@@H]4C=CCC[C@@]4(C)C(=O)N3Cc3ccccc3)c(F)c2)cc1OC,0,0,0,0,0,62.6,0,-
Cc1cc2nc(C3CCCN(C(=S)Nc4ccccc4)C3)[nH]c2cc1C (stereo unspecified),0,0,0,-,0,51,0,-
Nc1nc(=S)c2ncn(C3CCCCC3)c2[nH]1,0,-,-,0,0,-,-,-
CCN(CC)c1ccc(/C=N/NC(=O)c2ccco2)c(O)c1,0,113,93,0,0,59,57,55
COc1ccccc1-n1cc([C@@H]2C[C@H]3CN(c4ccccc4)C(=O)[C@]34CCCN24)cn1,97,0,0,98,0,77,0,-
COC(=O)C1=C(C)N(Cc2ccccc2)C(=NCc2ccccc2)N[C@H]1c1ccccc1,0,0,0,0,0,91,0,-
C[C@H](O)C#Cc1ccc2c(c1)O[C@H](CN(C)Cc1cncnc1)[C@@H](C)CN([C@@H](C)CO)S2(=O)=O,-,-,-,0,-,-,-,-
COc1ccc(CN2C(=O)/C(=C/c3ccncc3)SC2=S)cc1,0,0,0,0,0,75,76,39
CCOc1ccc(-n2c(-c3ccc(OC)cc3)c[n+]3c2CCCCC3)cc1,85,0,97,99,87,56,47,46
COc1cccc2c1C(=O)c1c(O)c3c(c(O)c1C2=O)C[C@](O)(C(C)=O)C[C@H]3O[C@@H]1C[C@@H](N)[C@@H](O)[C@@H](C)O1,94,0,0,112,56,100,100,0
COc1ccc(C(=O)c2c(-c3ccc(OC)cc3)oc3ccccc23)cc1,0,0,0,0,0,0,-,-
C[C@@H]1CN([C@@H](C)CO)C(=O)c2cccc(NC(=O)Nc3ccc(C(F)(F)F)cc3)c2O[C@@H]1CN(C)CC1CC1,-,-,-,0,-,-,-,-
Cc1sc2ncnc(NCc3ccco3)c2c1C,0,0,0,-,0,0,-,-
CCOc1ccccc1NC(=O)c1cc(-c2cc(OC)c(OC)c(OC)c2)nc2ccccc12,0,0,0,0,0,55,0,-
N#C[C@@H]1[C@@H](c2ccc(C#Cc3ccc(F)cc3)cc2)[C@H](CO)N1C(=O)C1CCCC1,-,-,-,0,-,-,-,-
CCCC(=O)Nc1ccc2c(c1)OC[C@@H](C)N(CC1CCOCC1)C[C@@H](C)[C@@H](OC)CN(C)C2=O,-,-,-,0,-,-,-,-
COc1cc(OC)cc(-c2c(-c3ccc(F)cc3)c3cc(-c4ccc(OC)nc4)ccc3n2C)c1,0,-,0,0,0,52,0,-
